Assay outcomes: PubChem, National Center for Advancing Translational Sciences (NCATS)
Hits are enriched below; roughly 3% of the tested compounds scored in any of these assays.
IP6K1 inhibitor: Primary qHTS assay for small molecule inhibitors of Inositol hexaphosphate kinase 1 (IP6K1) | Inositol hexakisphosphate kinase 1 (Homo sapiens), Q92551 | actives 0.81% (n = 140,000) | activity change, % (series mostly up to about 58 µM) | IP6K1 kinase, ADP-Glo luminescence, 2 h; stronger effect = lower value; in the data active = activity change below about -25%; note: % is set by controls: 0 for no effect and ±100 for the full control effect
Target sequence (Q92551 whole entry, looked up): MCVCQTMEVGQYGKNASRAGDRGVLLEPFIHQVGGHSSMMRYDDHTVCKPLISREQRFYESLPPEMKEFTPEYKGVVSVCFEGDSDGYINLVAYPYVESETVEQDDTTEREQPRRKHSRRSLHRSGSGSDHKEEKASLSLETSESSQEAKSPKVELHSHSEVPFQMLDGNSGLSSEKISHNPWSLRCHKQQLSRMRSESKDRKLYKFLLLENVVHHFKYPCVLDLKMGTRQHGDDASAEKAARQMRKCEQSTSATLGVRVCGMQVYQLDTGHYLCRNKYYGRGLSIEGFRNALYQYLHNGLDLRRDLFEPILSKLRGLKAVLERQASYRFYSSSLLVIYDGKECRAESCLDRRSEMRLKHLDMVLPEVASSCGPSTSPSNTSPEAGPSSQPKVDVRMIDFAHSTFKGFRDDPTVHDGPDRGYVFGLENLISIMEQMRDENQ
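ADP-Glo luminescence measures ADP made by human IP6K1 during a 2 h RT reaction with ATP/IP6 (mix at 1.3 mM/130 uM); top library doses 57.5 and 19.1 uM final.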
KDM5B inh: Primary screen for KDM5B Histone Demethylases FDH-coupled qHTS | KDM5B demethylase, FDH-coupled NADH fluorescence (FDH is formaldehyde dehydrogenase) | Potency, µM (series often up to 57.7 µM), usual class: inhibitors | actives 2.6% (n = 220,000) | AID 1347165, 2019; note: potency is the fitted concentration of half-maximal effect; 0% is about no effect; nearly all actives have a fitted effect of over 70% in size
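Compound dilutions met 200 nM (final) KDM5BΔAP for 10 min at room temperature before substrate addition. The substrate mix held 12.5 µM H3K4me3 with cofactors 25 µM α-ketoglutarate and 50 µM Fe²⁺. NADH signal gain over 30 min defined activity.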
SNCA expr inhib: Primary qHTS assay for inhibitors of alpha-synuclein gene (SNCA) expression; HEK-293 SNCA-luciferase knock-in, luminescence, 24 h; Potency, µM (series often up to 57.2 µM), for the others: at the highest dose activity change, negative = inhibition, most hits filed as inhibitors; actives 0.17% (n = 140,000); AID 1671194, 2021;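 note: potency is the fitted concentration of half-maximal effect; plate controls were DMSO cells for no effect and cell-free wells for full effect; nearly all actives have a fitted effect of over 45% in size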
HEK293 viab: GF-AFC viability counterscreen for inhibitors of alpha-synuclein gene (SNCA) expression | HEK-293-SNCA-luc viability, GF-AFC fluorescence, 24 h | Potency, µM (titrated, usually from 57.1 µM), without a hit: at the highest dose activity change, negative = cytotoxicity, usual class: cytotoxic | actives 0.12% (n = 150,000) | AID 1671193, 2021;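 note: potency is the fitted concentration of half-maximal effect; 0% = DMSO-treated cells and -100% = medium-only wells without cells; nearly all actives have a fitted effect of over 30% in size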
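HEK-293-SNCA-luc cells (1500/well) plated 24 h, then exposed 24 h to a dilution series; GF-AFC added 30 min at 37C, fluorescence 405/540 nm; normalised to medium-only and DMSO wells, Hill fit.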
An asterisk follows results filed as active; i = inactive; ? = inconclusive; · = no result given; [ ] = dose if it differs, or a comment. Unless noted, calls come from the whole dose curve; as a rule, active = well fitted curve in the direction sought with a large enough effect; inconclusive = small, poorly fitted or top-dose-only effect, or another doubt; inactive = no such curve, though single readings can be large; an effect the other way counts as inactive or inconclusive.

SMILES	IP6K1 inhibitor	KDM5B inh	SNCA expr inhib	HEK293 viab
Cc1noc2c(-c3cccnc3NC(C)C)cc(-c3ccccc3)nc12	-10	32µM*	2%[87.6 µM]	21%[87.6 µM]
C[C@@H]1C(=O)O[C@H]2[C@H]1CC[C@@]1(C)Cc3sc(NC(=O)c4ccc(F)c(Cl)c4)nc3[C@@H](C)[C@H]21	-7	28µM*	29%	-10%
O=C(O)Cc1c[nH]c2ccccc12	·	i	·	·
CC(C(=O)Nc1ccc2[nH]c(=O)[nH]c2c1)N(C)Cc1cccc(Cl)c1Cl (stereo not drawn)	·	i	·	·
COc1cc2c(cc1-c1ccc(F)cc1)OCC(C)(C)CC2CO (stereo not drawn)	-14	·	·	·
CCOC(=O)[C@@H]1CN([S+](=O)([O-])c2ccccc2)[C@H]2c3ccccc3O[C@@H]12	4	·	·	·
Cc1ccnc(NS(=O)(=O)c2ccc(NC(=O)Nc3ccc(S(=O)(=O)Nc4nccc(C)n4)cc3)cc2)n1	-18	·	0.86µM*	?
Cn1ccc(NC(=O)C2(C)CCc3cnc(NCc4ccccc4)nc32)n1 (stereo not drawn)	-3	35µM*	-1%[87.6 µM]	-7%[87.6 µM]
CCOC(=O)C1CCN(C(=O)Cn2nc(C)n3c(cc4c(OC)cccc43)c2=O)CC1	-22	?	16%	7%
COC(=O)c1ccc(/C=C(\C#N)C(=O)Nc2ccccc2C(=O)O)cc1	·	i	·	·
CCOc1ccc(/C=C(/C#N)C(=O)c2ccccc2)cc1OC	·	i	·	·
O=C(Nc1c(Cl)cc(Cl)cc1Cl)C12CC3CC(CC(C3)C1)C2	·	i	·	·
O[C@]1(c2ccccc2)CCN(Cc2ccco2)C[C@H]1N1CCCC1	18	?	-25%	-20%
CCc1nc(C)cc(-c2cc(OC)c(OC)c(OC)c2)n1	34	25µM*	17%	-3%
O=c1[nH]nc(Sc2ncc([N+](=O)[O-])s2)n1-c1ccc2c(c1)OCCO2	·	·	?	24µM*
CN(CCc1noc(C(=O)NCc2ccc(F)cc2)n1)C(=O)Nc1cccc(Br)c1	·	i	·	·
CN1C(=O)C2(CCN(C(=O)c3cccc(Br)c3)C2)c2ccccc21 (stereo not drawn)	12	i	-23%	-19%
CC(=O)Oc1cccc2cc(-c3nc(-c4ccc(F)cc4)no3)c(=O)oc12	·	i	·	·
CCn1ccc(C(=O)N2CCCC3(C2)Nc2cccnc2NC3=NCc2ccccc2)n1 (stereo not drawn)	0	28µM*	?	6%
O=C1COCC2(CN1Cc1cccc(OC(F)(F)F)c1)CN(c1nccs1)C2	7	i	-18%[87.6 µM]	1%[87.6 µM]
CCC(C)(C)C1CCc2c(sc(NC(C)=O)c2C#N)C1 (stereo not drawn)	·	i	·	·
O=C1NCC(c2ccc(Cl)cc2)Cc2[nH]c(-c3ccc(O)cc3)nc21 (stereo not drawn)	1	25µM*	-11%	?
O=C(Nc1cccc(F)c1)N1Cc2[nH]cnc2C[C@H]1c1nc(-c2ccc3c(c2)OCO3)no1	12	?	?	-27%
O=C(CNC(=O)c1ccc(-c2cnc3ccccc3c2)cc1)NCc1ccccc1F	-1	·	5%	?
COc1ccc(-c2noc([C@@H]3CCCN3C(=O)Cc3ccccc3Cl)n2)cc1OC	0	28µM*	-10%	-18%
SMILES	IP6K1 inhibitor	KDM5B inh	SNCA expr inhib	HEK293 viab
CN(C)c1ccc(-c2ccnc(N[C@H]3CO[C@H]4[C@@H]3OC[C@@H]4NC(=O)NCc3ccccc3)n2)cc1	16	28µM*	9%	7%
COc1cccc(NC(=O)c2cnc3c(c2)N(Cc2ccccc2)CCC3)c1	-7	32µM*	-12%[87.6 µM]	-12%[87.6 µM]
COc1ccc(Cl)cc1Nc1cc(C)nc2nc(-c3ccco3)nn12	·	i	·	·
O=C(CN1C(=O)COc2ccc(S(=O)(=O)N3CCCCCC3)cc21)Nc1cccc(Cl)c1	1	i	10µM*	?
c1coc(-c2ccnc3nc(C4CCC4)nn23)c1	11	28µM*	29%	9%
COc1ccc(NC(=O)C2(C)CN(C)Cc3ccc(NCc4ccccc4)nc32)cc1 (stereo not drawn)	5	32µM*	3%[87.6 µM]	-3%[87.6 µM]
Cc1cccc(-c2[nH]c(C(C)(C)C)nc2-c2ccc3c(c2)OCO3)n1	·	·	-31%	-16%
COc1ccc(CSc2nc3ncccc3[nH]2)cc1	5	i	-34%	4%
Cn1cc(-c2nc(N3CCOCC3)cc3c2CN(c2ccccc2)C3=O)cn1	16	20µM*	19%[87.6 µM]	8%[87.6 µM]
O=C1NC2(CCCN(Cc3ccc(C(F)(F)F)cc3)C2)COc2ccccc21 (stereo not drawn)	24	25µM*	-18%	8%
Oc1ccc(C=Cc2cc(O)cc(O)c2)cc1	·	·	12µM*	-5%
c1ccc(CCCNc2nccc(-c3ccccn3)n2)nc1	20	28µM*	37%	-6%
O=C(c1cccc2[nH]ccc12)N1CC(Oc2ccc(-c3nc(-c4ccccc4)no3)cc2)C1	4	11µM*	-6%	?
CN(C)CCN(C)C(=O)c1cc(-c2ccccc2F)cc2c1OCCN2Cc1cccnc1	-20	i	-1%	-17%
CCNc1nc2c(c(=O)[nH]c(=O)n2C)n1Cc1ccccc1Cl	·	i	·	·
O=C(NCC1(O)CCCNCC1)c1ccc(-n2cnnc2)cc1 (stereo not drawn)	-2	i	-8%	-2%
CCc1nc(CN2CC[C@@H](c3ccc4c(c3)OCO4)[C@H](O)C2)c(C)[nH]1	-3	25µM*	3%	0%
CN(C)Cc1ccc(-c2cc3c(ccn3C)c(C(=O)NCc3cccnc3)n2)cc1	4	i	5%[87.6 µM]	-24%[87.6 µM]
Cc1ccc(NC(=O)c2c3c(nc4ccccc24)CCCC3)cc1Cl	·	i	·	·
COc1cccc(-c2cn3cc(C(=O)N4CCOCC4)nc3s2)c1	-9	·	13µM*	?
CCCc1noc(-c2cccn3c(CNC(=O)c4cccc(F)c4)nnc23)n1	-3	25µM*	-15%	-3%
Cn1nc(C2CCCN2)c2c(C(=O)NC3CC3)cc(C3CC3)nc21 (stereo not drawn)	10	?	2%	0%
CCS(=O)(=O)N1CCCCCCNC(=O)[C@@H]2C[C@@H](C(=O)N3CCN(c4ccccn4)CC3)C[C@@H]21	0	?	-8%	4%
Cc1ccc(-c2nnc([C@H]3CCN(Cc4ncc[nH]4)C3)o2)cc1	-10	35µM*	-7%[87.6 µM]	10%[87.6 µM]
